Hit rate of the full screen: of about 1,400 compounds, about 10 (0.7%) were called active. The list is a sample of the results. Entries with a potency or affinity are not part of this list. Unmarked numbers belong to inactive results. The rule behind the calls is not given here.
Test: viability loss in BHK-21 cells – cell-based, plate reader, cherry-pick samples, cytotoxicity control, dose response (AID 687030);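 note: cells were exposed to compound for three days before reading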
Details: series mostly up to 19.5 µM; activity change, negative = toxicity: at the top concentration
With C[C@@H]1CCCCO[C@@H](CN(C)C(=O)c2ccccc2)[C@@H](C)CN([C@H](C)CO)C(=O)c2cc(NC(=O)CCC(F)(F)F)ccc2O1 the “activity change, negative = toxicity” value was 1.72%. For CC1(C)CN(Cc2cccnc2)C(=O)[C@H]1CC(=O)Nc1ccc(Br)cc1, the “activity change, negative = toxicity” value was -3.75%. For Cc1cc(NC(=O)Cn2c(=O)oc3ccc(Cl)cc32)no1, the “activity change, negative = toxicity” value was -5.82%. For CC(C)(C)NC(=O)c1cccc(NC(=O)c2ccc3c(c2)C(=O)N(C(C)(C)C)C3=O)c1, the “activity change, negative = toxicity” value was 3.1%. In the case of COc1cc(OC)cc(C(=O)Nc2ccc3nc4n(c(=O)c3c2)CCCC4)c1, the “activity change, negative = toxicity” value is reported as -2.03%. For CN(Cc1ccc(Cl)c(Cl)c1)C(=O)C1CC(=O)N(c2ccc3c(c2)OCCO3)C1 (stereo not given), the “activity change, negative = toxicity” value was 4.82%. In the case of COc1ccc(CN2C(=O)CCC2(C)c2nnnn2Cc2ccccc2)cc1 (stereo not given), the “activity change, negative = toxicity” value is reported as -0.033%. With Cc1cc(C)c(OCCCNC2CCCC2)c(Br)c1 the “activity change, negative = toxicity” value was -1.02%. With COc1cc(O)c(C(CC(=O)N2CCCC(C)C2)c2cc(OC)c(OC)c(OC)c2)c(OC)c1 (stereo not given) the “activity change, negative = toxicity” value was -0.011%. For CN(C)c1ccc(CC(=O)N2CCCC(c3cc(C(=O)Nc4ccc(F)c(Cl)c4)no3)C2)cc1 (stereo not given), the “activity change, negative = toxicity” value was -3.81%. For C/C=C/c1cnc2c(c1)C(=O)N([C@H](C)CO)C[C@H](C)[C@H](CN(C)S(=O)(=O)c1ccccc1)O2, the “activity change, negative = toxicity” value was -4.37%. For Cc1ccc(S(=O)(=O)N2CC[C@@H]3[C@H](CO)Nc4ccc(-c5ccccc5F)cc4[C@@H]32)cc1, the “activity change, negative = toxicity” value was 1.83%. In the case of COc1ccc(-c2ccc3c(c2)[C@H]2[C@H](CCN2C(=O)CN2CCOCC2)[C@@H](CO)N3)cc1, the “activity change, negative = toxicity” value is reported as -1.16%. In the case of Cc1ccc(CNC(=O)[C@H](C)N2C(=O)N3CCc4c([nH]c5ccccc45)[C@@]3(C)C2=O)cc1, the “activity change, negative = toxicity” value is reported as 2.09%. With C/C(=N/NC(=O)CCC(=O)Nc1cccc(Cl)c1)c1ccc(C)cc1 the “activity change, negative = toxicity” value was 3.02%. For CC(C)(C)NC(=O)C(c1cccc2ccccc12)n1c(=O)c(-c2ccccc2)nc2ccccc21 (stereo not given), the “activity change, negative = toxicity” value was -11.1%. In the case of CCOc1ncccc1C(=O)OCC(=O)NCc1ccc(C(=O)OC)cc1, the “activity change, negative = toxicity” value is reported as 3.61%. In the case of C[C@@H]1CCCCO[C@H](CN(C)C(=O)Nc2cccc3ccccc23)[C@@H](C)CN([C@@H](C)CO)C(=O)c2cc(NS(=O)(=O)c3cn(C)cn3)ccc2O1, the “activity change, negative = toxicity” value is reported as -3.64%. For CCn1c(SCc2cccc(F)c2)nnc1-c1ccncc1, the “activity change, negative = toxicity” value was 6.68%. For Cc1cccc(C)c1-n1nnnc1C1(C)CCC(=O)N1Cc1cccnc1 (stereo not given), the “activity change, negative = toxicity” value was 2.93%. With O=C(NCC1CCCCC1)[C@@H]1[C@@H](CO)[C@@H]2Cn3c(cccc3=O)[C@H]1N2CCc1ccccc1 the “activity change, negative = toxicity” value was -0.648%. In the case of C[C@H]1CCCCO[C@H](CN(C)C(=O)Nc2ccc(C(F)(F)F)cc2)[C@@H](C)CN([C@@H](C)CO)C(=O)c2cc(NC(=O)C3CCCCC3)ccc2O1, the “activity change, negative = toxicity” value is reported as 3.54%. For OC(c1ccccc1)C(NCc1ccccc1)c1ccccc1 (stereo not given), the “activity change, negative = toxicity” value was -0.633%. In the case of CCC(=O)Nc1ccc(NC(=O)c2oc3ccccc3c2C)cc1, the “activity change, negative = toxicity” value is reported as 2.33%. For CC1(C)CC(NC(=O)COc2ccccc2Cl)CC(C)(C)N1, the “activity change, negative = toxicity” value was -3.56%. For O=C(NC1CCCC1)C(C1CC1)n1c(C2CCCC2)nc2ccccc21 (stereo not given), the “activity change, negative = toxicity” value was 5.11%. With CCOC(=O)c1ccc(S(=O)(=O)N2CCC(N3CCCCC3)CC2)cc1 the “activity change, negative = toxicity” value was 4.69%. In the case of CCc1ccc(NC(=O)N(CCCN2CCOCC2)Cc2cccs2)cc1, the “activity change, negative = toxicity” value is reported as -5.74%. For COc1ccc(N(C(=O)c2cccnc2)S(=O)(=O)c2ccc(OC)c(OC)c2)cc1, the “activity change, negative = toxicity” value was 3.7%. In the case of CO[C@@H]1CN(C)C(=O)c2ccc(NC(C)=O)cc2OC[C@@H](C)N(S(C)(=O)=O)C[C@H]1C, the “activity change, negative = toxicity” value is reported as 5.12%. With CCc1ccc2cc(C)cc(C)c2n1 the “activity change, negative = toxicity” value was 4.74%. In the case of COc1ccc(S(=O)(=O)Nc2ccc3c(c2)C(=O)N([C@@H](C)CO)C[C@@H](C)[C@H](CN(C)S(=O)(=O)c2ccc(Cl)cc2)O3)cc1, the “activity change, negative = toxicity” value is reported as 0.886% [at 21 µM]. For CCCn1c(-c2ccc[nH]c2=O)nc2cc(C)c(C)cc21, the “activity change, negative = toxicity” value was -8.05%. With C[C@H]1CCCCO[C@@H](CN(C)C(=O)Nc2cccc3ccccc23)[C@@H](C)CN([C@@H](C)CO)C(=O)c2cc(NC(=O)Cc3ccccc3)ccc2O1 the “activity change, negative = toxicity” value was -1.49%. In the case of Cc1cccc(C(=O)N2CCC(=O)N([C@H](COCc3ccc(Cl)cc3)Cc3ccccc3)CC2)c1, the “activity change, negative = toxicity” value is reported as -8.53%. For Cc1c(C(=O)Nc2ccccc2F)sc2ncn(CC(=O)N3CCOCC3)c(=O)c12, the “activity change, negative = toxicity” value was 8.12%. With Cc1nc2ccc(C(=O)NC(C)(C)C)cn2c1N(C)C(=O)CCc1ccccc1 the “activity change, negative = toxicity” value was 2.03%. In the case of O=C(Nc1ccc2ccccc2c1)C(C1CC1)n1c(=O)c(-c2cc3ccccc3[nH]2)nc2ccccc21 (stereo not given), the “activity change, negative = toxicity” value is reported as -3.31%. For COc1ccc(CCC(C)NCc2ccc(F)cc2)cc1 (stereo not given), the “activity change, negative = toxicity” value was 1.5%. With CCCn1c(=N)n(CC(O)COc2ccc(C)cc2)c2ccccc21 (stereo not given) the “activity change, negative = toxicity” value was -1.96%. In the case of CCN(C(=O)COC(=O)c1cc2c(s1)CCCCC2)C1CCS(=O)(=O)C1 (stereo not given), the “activity change, negative = toxicity” value is reported as 1.06%. In the case of Cc1cc(C)n2c(NC3CCCC3)c(-c3cccnc3)nc2n1, the “activity change, negative = toxicity” value is reported as 2.56%. For CCOC(=O)C1CCN(Cc2c(C(=O)N3CCOCC3)nc3c(C)cccn23)CC1, the “activity change, negative = toxicity” value was 5.72%. With CCCCC[C@H]1CN(CCc2ccccc2)C(=O)[C@@H]1CC(=O)NCc1ccc(OC)cc1 the “activity change, negative = toxicity” value was -0.393%. For CO[C@H]1CN(C)C(=O)c2cc(NC(=O)c3ccccc3F)ccc2OC[C@H](C)N(CC2CCOCC2)C[C@H]1C, the “activity change, negative = toxicity” value was -0.939%. In the case of CC(=O)N[C@@H]1CC[C@H](CCNC(=O)C2CCCC2)O[C@H]1CO, the “activity change, negative = toxicity” value is reported as -4.73%. For CC(C)NC(=O)Nc1ccc2c(c1)C(=O)N([C@@H](C)CO)C[C@H](C)[C@H](CN(C)C(=O)Nc1ccc3c(c1)OCO3)O2, the “activity change, negative = toxicity” value was 9.73%. With COc1ccc(NC(=O)Nc2cccc3c2O[C@H](CN(C)S(=O)(=O)c2ccccc2)[C@H](C)CN([C@@H](C)CO)C3=O)cc1 the “activity change, negative = toxicity” value was -6.01% [at 21 µM]. In the case of COc1ccc(S(=O)(=O)N2CCCC2C(=O)NCC(=O)Nc2cccc(Cl)c2C)cc1 (stereo not given), the “activity change, negative = toxicity” value is reported as -8.9%. With O=C(NCc1ccncc1)c1cccc(NS(=O)(=O)c2ccc(F)c(F)c2)c1 the “activity change, negative = toxicity” value was -0.321%.

Source: PubChem BioAssay AID687030 (Broad Institute, 2013)
